# bovine MsrA act: bovine methionine sulfoxide reductase A activation; purified bovine MsrA, absorbance read-out; activation, % at 10.6 µM; 0.3% of 360,000 active; AID 602163; in the data active means activation above about 7.5%;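 further: 0% = vehicle and 100% = reference activator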
# MsrA inhibitor: bovine MsrA inhibition | purified bovine MsrA, absorbance read-out | inhibition, % at 15.5 µM | 0.75% of 360,000 active; in the data active means inhibition above about 4.5%;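 further: 0% = vehicle wells with enzyme and 100% = reference inhibitor wells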
# rCAG RNA binder: r(CAG) repeat RNA binding; TO-PRO-1 dye displacement fluorescence; inhibition, % at 3 µM; 1.3% of 370,000 active; AID 651821;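 active means inhibition above the plate cutoff, the mean of all test compounds on that plate plus 3 SD, cut at about 35% in these data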;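 further: 0% = DMSO alone and 100% = 100 µM mitoxantrone as full dye displacement; higher means more dye released from RNA so lower well fluorescence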
# NadD block: blocks S. aureus nicotinate mononucleotide adenylyltransferase | AID 602399 | 0.78% of 360,000 active | inhibition, % at 20 µM | purified NadD enzyme, colorimetric absorbance read-out; in the data active means inhibition above about 26%
# rCAG binder conf: r(CAG) RNA repeat binding, confirmation. TO-PRO-1 dye displacement fluorescence. inhibition, % at 3 µM. shares compounds with rCAG RNA binder. 70% of 4,300 active;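 active means inhibition above a per-plate cutoff, the mean inhibition of sample wells plus 3 SD, cut at about 35% in these data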;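 further: loss of TO-PRO-1 fluorescence as compound displaces dye from 1x1 AA loop RNA; 0% = DMSO only wells and 100% = 100 µM mitoxantrone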
# DNA CAG counter: disrupts DNA CAG TO-PRO-1 complex, flagging rCAG hits; d(CAG) DNA oligo TO-PRO-1 dye displacement, fluorescence; inhibition, % at 3 µM; shares compounds with rCAG RNA binder; 94% of 4,300 active;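 active means inhibition above its plate's cutoff, the mean test-well inhibition plus 3 SD, cut at about 4.8% in these data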;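 further: 0% = DNA dye mix with DMSO and 100% = 100 µM mitoxantrone; hits displace the dye from DNA and so lower well fluorescence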
# dCAG dye DR: DNA CAG dye complex inhibition, dose response counter-screen. shares compounds with rCAG RNA binder. DNA CAG/GTC duplex TO-PRO-1 dye displacement fluorescence. IC50, µM. 20% of 250 active; in the data active means IC50 below about 10 µM
# Numbers without * were called inactive; i = inactive; . = no result shown. Hits are enriched below; roughly 2.7% of the tested compounds scored in any of these assays.
SMILES,bovine MsrA act,MsrA inhibitor,rCAG RNA binder,NadD block,rCAG binder conf,DNA CAG counter,others
S=c1[nH]nc(-c2cc(-c3ccccc3)n[nH]2)n1/N=C/c1cccc2ccccc12,.,.,78.6*,.,78.4*,40.3*,
O=C(O)c1cnn(-c2nc(-c3ccc(Cl)c(Cl)c3)cs2)c1C(F)(F)F,-2.8,1.1,64.1*,-2.7,44.4*,9.5*,
O=C(Nc1cccc(Cl)c1)Nc1nc(-c2ccc(Cl)cc2)cs1,-6.0,-1.2,30.6,15.4,.,.,
C/C(=N\NC(=O)c1cc(C)oc1C)c1ccc(N2CCOCC2)cc1,-3.4,2.0,-1.5,1.5,.,.,
COc1ccc(C(=O)NC(=O)COC(=O)c2ccc(C)o2)cc1,-2.6,-1.5,4.4,10.2,.,.,
COc1ccccc1/C=N\NC(=O)c1ccc(COc2ccc(C)c(C)c2)o1,-7.1,0.7,2.8,-18.9,.,.,
Cc1ccc(-n2c(SCC(=O)Nc3ccc4c5c(cccc35)CC4)nc(O)c(C)c2=O)cc1,-4.8,0.4,51.2*,6.9,33.6,11.3*,
C[C@@H]1CCCCO[C@@H](CN(C)C(=O)c2ccccc2)[C@@H](C)CN([C@H](C)CO)C(=O)c2cc(N(C)C)ccc2O1,-2.9,-1.5,1.3,2.7,.,.,
Cn1c(N)c(C(=O)CSc2nnc(N)s2)c(=O)n(C)c1=O,-8.2,1.1,3.3,-2.5,.,.,
Oc1ccc(/C=N/Nc2ccnc3cc(Cl)ccc23)cc1O,-4.4,-1.4,23.7,18.1,.,.,
CC(=O)c1ccc(OCc2nnn(CC(=O)NS(=O)(=O)Cc3ccccc3)c2-c2ccccc2)cc1,-2.7,-1.5,55.8*,1.0,77.8*,41.0*,
CC(C)C(=O)N1CCCC1(C)C(=O)N(C)Cc1cccc2ccccc12 (stereo unspecified),-7.2,-0.9,1.1,-0.6,.,.,
O=C(O)COc1ccc(/C=C2/SC(=S)N(Cc3ccccc3)C2=O)cc1,-0.1,1.7,75.8*,7.6,84.8*,51.6*,
CCCCCCCCN1CCS(=O)(=O)N(Cc2ccc(C)cc2)C(C(=O)OC)C1 (stereo unspecified),.,.,0.3,.,.,.,
CC(C)C[C@H]1CNC(=O)C(=O)N1C[C@@H]1CCCN1C[C@H](CC(C)C)N1C[C@H](Cc2ccccc2)N(CCc2ccccc2)C(=O)C1=O,-7.1,0.4,0.8,10.3,.,.,
COc1ccc(-c2cnnc(N/N=C/c3ccc(O)cc3)n2)cc1,-4.3,4.2,1.1,8.6,.,.,
COc1ccc(NC(=O)c2cc(-c3cc(F)ccc3OC(C)C)n[nH]2)cc1OC,-1.8,-0.7,0.4,-4.5,.,.,
O=C(N/N=C/c1c(F)cccc1Cl)C1CC1,-2.6,0.7,1.1,-2.8,.,.,
COc1ccc(-c2cc(C(=O)NC(Cc3cc4ccccc4[nH]3)C(=O)O)c(C)o2)cc1OC (stereo unspecified),-2.0,1.3,49.1*,1.4,49.8*,15.4*,
CC1CC2(C)C(=CC1=O)CCC1C2C(O)CC2(C)C1CCC2(O)C(=O)CO (stereo unspecified),-0.4,-1.4,2.3,0.5,.,.,
CCOC(=O)c1sc(NS(=O)(=O)c2ccccc2)nc1C,-2.3,0.7,10.3,1.4,.,.,
COc1ccc(CC(=O)N2CCCC2)c(OC)c1,-2.1,-0.6,-0.3,6.1,.,.,
CCOc1ccc(-n2c(=S)sc3c(=O)[nH]c(SCC(=O)NCc4ccco4)nc32)cc1,-0.2,2.0,47.2*,10.4,40.9*,11.8*,
O=C(NN1C(=O)/C(=C/c2cccs2)SC1=S)c1ccncc1,-4.2,2.0,7.3,0.6,.,.,
CC(C)(C)c1ccc(C(=O)CC(Sc2ccc(Cl)cc2)C(=O)O)cc1 (stereo unspecified),-5.7,-0.3,41.1*,13.1,52.1*,17.7*,
SMILES,bovine MsrA act,MsrA inhibitor,rCAG RNA binder,NadD block,rCAG binder conf,DNA CAG counter,others
CCCCCCc1c(O)c2ccccc2[nH]c1=O,1.0,0.8,-1.0,3.9,.,.,
CCc1ccc(CC2S/C(=C(\C#N)C(C)=O)NC2=O)cc1 (stereo unspecified),-12.1,2.6,37.2*,-0.2,19.9,2.5,
CCOC(=O)c1c(NS(C)(=O)=O)sc2c1CCC(C)C2 (stereo unspecified),-9.7,0.5,48.0*,1.0,18.3,8.0*,
COC(=O)C[C@H]1CC[C@@H]2[C@@H](COc3ccc(NC(=O)c4ccccc4)cc3C(=O)N2C)O1,.,.,0.3,.,.,.,
CC(C(=O)O)N1C(=O)/C(=C/C=C/c2ccco2)SC1=S (stereo unspecified),-4.9,1.0,83.2*,27.5,79.1*,41.4*,
Cc1ccc(S(=O)(=O)Oc2ccc(/C=C3/C(=N)N4C(=NC3=O)SN=C4S(C)(=O)=O)cc2)cc1,-6.4,-0.6,31.8,10.4,.,.,
N#Cc1c(SC(C(=O)O)c2ccccc2)nc2c(c1-c1cccs1)CCCC2 (stereo unspecified),-3.2,2.0,67.2*,8.1,74.3*,28.2*,dCAG dye DR=i
CCC1CCCCN1C(=O)COC(=O)COc1ccc(Br)cc1 (stereo unspecified),-7.2,-0.6,-0.3,-5.7,.,.,
N#Cc1c(-c2ccccc2)cc(-c2cccs2)nc1SCC(=O)O,-11.2,2.4,49.7*,-0.7,40.7*,17.0*,
COC(=O)C(C)N1C(=O)S/C(=C\c2ccc(-c3ccc(C(=O)O)cc3C)o2)C1=O (stereo unspecified),-3.2,1.8,43.9*,18.2,33.1,7.8*,
COc1ccc(C2C(C(=O)c3ccco3)=C(O)C(=O)N2c2nnc(C)s2)cc1OC (stereo unspecified),-3.9,1.1,-11.8,-4.1,.,.,
Cc1cc(C)nc(NS(=O)(=O)c2ccc(NC(=O)C3(c4ccc([N+](=O)[O-])cc4)CCCC3)cc2)n1,-5.5,0.1,39.8*,17.0,33.8,9.0*,
Cc1ccc(NC(=O)CN2C(=O)S/C(=C/c3ccc(-c4cc(C(=O)O)ccc4C)o3)C2=O)cc1C,-8.6,0.8,46.1*,50.3*,90.8*,73.8*,
O=C1OC(c2ccccc2)(c2cc(Br)c(O)c(Br)c2)c2ccccc21 (stereo unspecified),-3.3,-1.1,49.8*,8.4,57.1*,15.7*,
Cc1ccc(C)c(N2CCN(C(=O)Cc3c(C(=O)O)[nH]c4ccc(Cl)cc34)CC2)c1,-0.5,0.6,57.0*,15.1,63.8*,25.1*,
O=c1c(O)c(-c2ccc(O)c(O)c2)oc2cc(O)cc(O)c12,-4.2,1.4,36.2*,-3.7,27.7,8.1*,
CCOC(=O)c1cc2c(=O)n3cccc(C)c3nc2n(Cc2ccco2)c1=NC(=O)c1ccc(C)cc1,-1.0,.,.,-0.4,.,.,
O=C(Nc1sc2c(c1C(=O)O)CCCC2)c1ccc(Cl)cc1,-1.5,2.0,69.3*,-2.4,49.6*,13.7*,
C[C@H](NC(=O)[C@@H]1CCCN1C(=O)OC(C)(C)C)c1ccccc1,-1.8,-0.4,-0.3,-2.5,.,.,
O=C(Nc1c2c(nn1-c1ccc(F)cc1)CS(=O)C2)c1ccc(S(=O)(=O)N2CCOCC2)cc1 (stereo unspecified),-7.7,-0.6,2.1,-3.6,.,.,
Cc1ccc(NC(=O)CN(C)C(=O)c2cccnc2Nc2cccc(C(F)(F)F)c2)cc1,1.6,-0.2,44.2*,2.5,16.4,5.8*,
Cc1cc(C)cc(NC(=S)N(Cc2ccc(Br)cc2)Cc2ccc(C(=O)O)cc2)c1,-8.1,0.2,65.0*,9.4,68.0*,27.4*,

# High-throughput results (PubChem)
